Data on seven compounds can be found in PubChem BioAssay (NCI).

Test systems include NCI-H23 lung; NCI-H226 lung; NCI-H322M lung; HOP-62 NSCLC; NCI-H460 lung; HOP-92 NSCLC; A549/ATCC NSCLC; 786-0 renal; COLO 205 colon; DU-145 prostate; K-562 leukemia; MALME-3M melanoma; MDA-MB-231 breast; RXF 393 renal; SF-268 CNS; SF-295 CNS; SF-539 CNS; UACC-257 melanoma; M14 melanoma.
What all share (experiment): NCI-60 one-dose screen, 48 h (100 = growth as untreated, 0 = no growth, -100 = all killed)
Holding throughout (settings): 10 µM unless noted

About 83,000 compounds went through this panel and 20% of them were active in at least one assay; those are over-represented in the sample as a whole.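 Values shown are percent growth following 48 h exposure of cells in 96-well plates to a single concentration of compound; below 10 was considered active.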 A number with no mark means an inactive call. Calls of active or inactive are those of the source.

As to `C[C@H](C(=O)N[C@@H](Cc1ccc(-c2ccccc2)cc1)C(=O)NC1CC(C)(C)NC(C)(C)C1)c1ccc(-c2ccccc2)c(F)c1`, the growth is -42% (active) with NCI-H23 lung; -26.7% (active) in the test with NCI-H226 lung; -34% (active) in the test on NCI-H322M lung; -67.4% (active) in the test on HOP-62 NSCLC; -76.4% (active) in the test with NCI-H460 lung; -69.7% (active) in the test on HOP-92 NSCLC. In addition, the growth in the test on A549/ATCC NSCLC was -76.9% (active); in the test with 786-0 renal, -88.6% (active); with COLO 205 colon it was -81.8% (active); with DU-145 prostate it was -89.3% (active); with K-562 leukemia it was -53.7% (active); with MALME-3M melanoma, -77.4% (active). For the same compound, the growth in the test on MDA-MB-231 breast is -53.6% (active); with RXF 393 renal, -55.6% (active); with SF-268 CNS, -58.1% (active); in the test with SF-295 CNS, -54.5% (active); in the test on SF-539 CNS, -78.6% (active); in the test with UACC-257 melanoma, -62.9% (active). Besides, the growth in the test with M14 melanoma was -79.2% (active).
`COc1ccc2c(c1)c(CC(=O)[Se]C)c(C)n2C(=O)c1ccc(Cl)cc1`: the growth was 5.36% (active) in the test on NCI-H23 lung; -34% (active) with NCI-H226 lung; 55.8% in the test on NCI-H322M lung; -0.299% (active) with HOP-62 NSCLC; 3.41% (active) in the test with NCI-H460 lung; -6.92% (active) in the test on HOP-92 NSCLC. Moreover, the growth was 7.25% (active) in the test with A549/ATCC NSCLC; 9.49% (active) with 786-0 renal; 50.1% in the test with COLO 205 colon; -7.9% (active) in the test with DU-145 prostate; 29.8% in the test on K-562 leukemia; -41.9% (active) in the test on MALME-3M melanoma. Besides, the growth in the test on MDA-MB-231 breast was 44.4%; with RXF 393 renal it was 4.4% (active); in the test with SF-268 CNS it was -26.5% (active); in the test on SF-295 CNS, 12.7%; in the test on SF-539 CNS it was -17.4% (active); in the test with UACC-257 melanoma, 3.77% (active). Moreover, the growth with M14 melanoma was -13.9% (active).
Take `O=CNc1ccc2c(c1)Cc1cc([N+](=O)[O-])ccc1-2`: the growth in the test with NCI-H23 lung was 37.9%; in the test with NCI-H226 lung, 66.5%; in the test on NCI-H322M lung, 9.9% (active); in the test with HOP-62 NSCLC it was 26.5%; in the test on NCI-H460 lung, 15.8%; in the test with HOP-92 NSCLC it was 42.4%. The growth was 18.6% in the test on A549/ATCC NSCLC; 38.1% in the test with 786-0 renal; 1.14% (active) in the test with COLO 205 colon; 0.835% (active) with DU-145 prostate; 21.3% in the test with K-562 leukemia; 11.4% in the test on MALME-3M melanoma. Further, the growth is 34.4% in the test on MDA-MB-231 breast; -14.6% (active) in the test with RXF 393 renal; 42% with SF-268 CNS; 16.3% in the test with SF-295 CNS; 27.9% in the test with SF-539 CNS; 59.3% in the test with UACC-257 melanoma. In addition, the growth in the test on M14 melanoma is -15.7% (active).
Take `O=C(Nc1cccc(-n2cc(-c3ccncc3)c(-c3cc(O)cc(Cl)c3)n2)c1)Nc1ccc(Cl)c(Cl)c1`: the growth in the test on NCI-H23 lung is -20.5% (active); in the test on NCI-H226 lung, 14.5%; in the test with NCI-H322M lung, 19.5%; with HOP-62 NSCLC, -44.2% (active); with NCI-H460 lung, 0.213% (active); with HOP-92 NSCLC, -30.5% (active). Moreover, the growth with A549/ATCC NSCLC is 3.96% (active); in the test on 786-0 renal, -72.1% (active); in the test with COLO 205 colon it was 22.4%; in the test on DU-145 prostate, -15.1% (active); in the test with K-562 leukemia it was 1.06% (active); in the test on MALME-3M melanoma, -35.1% (active). The growth was -38.1% (active) in the test on MDA-MB-231 breast; -70.3% (active) in the test with RXF 393 renal; 16.2% in the test with SF-268 CNS; -50.5% (active) in the test with SF-295 CNS; -29% (active) in the test on SF-539 CNS; -70.7% (active) in the test with UACC-257 melanoma. In addition, the growth in the test with M14 melanoma is -69.2% (active).
`Cc1ccc2nc(-c3ccc(N(C)C)c(Br)c3)cn2c1`: the growth in the test on NCI-H23 lung is 92%; with NCI-H226 lung it was 98.4%; in the test with NCI-H322M lung, 120%; with HOP-62 NSCLC, 93.4%; with NCI-H460 lung, 40.3%; in the test on HOP-92 NSCLC, 126%. The growth in the test with A549/ATCC NSCLC is 98.9%; in the test with 786-0 renal it was 87.8%; in the test on COLO 205 colon it was 89.3%; in the test on DU-145 prostate, 93.7%; in the test on K-562 leukemia it was 29%; with MALME-3M melanoma it was 116%. Further, the growth was 92.9% in the test on MDA-MB-231 breast; 62.8% in the test with RXF 393 renal; 78.2% in the test on SF-268 CNS; 90.5% in the test with SF-295 CNS; 65.9% with SF-539 CNS; 90.7% in the test on UACC-257 melanoma. Also, the growth in the test on M14 melanoma was 78.6%.
As for `COc1cc(-c2nc3sc4c(c3c(=O)[nH]2)CCCCCC4)cc(OC)c1OC`, the growth with NCI-H23 lung is 22.3%; in the test with NCI-H226 lung it was 60.9%; with NCI-H322M lung, 39%; in the test on HOP-62 NSCLC, 29.6%; with NCI-H460 lung it was 8.85% (active); with HOP-92 NSCLC, 42.7%. Moreover, the growth with A549/ATCC NSCLC was 25.8%; with 786-0 renal, 40.7%; in the test on COLO 205 colon, -24.2% (active); in the test on DU-145 prostate, 12.1%; in the test on K-562 leukemia, 5.92% (active); in the test with MALME-3M melanoma, 25.6%. Also, the growth in the test with MDA-MB-231 breast is 7.21% (active); with RXF 393 renal, 0.561% (active); with SF-268 CNS it was 27.2%; in the test with SF-295 CNS, 13.7%; in the test on SF-539 CNS, -5.36% (active); in the test with UACC-257 melanoma, 63.7%. The growth in the test on M14 melanoma was 23.1%.
For the compound `c1ccc(-c2nc(Nc3nccnn3)c3ccccc3n2)cc1`, the growth in the test with NCI-H23 lung is 90.4%; in the test with NCI-H226 lung, 87.5%; with NCI-H322M lung it was 98.1%; with HOP-62 NSCLC it was 99.8%; with NCI-H460 lung, 101%; in the test with HOP-92 NSCLC it was 105%. Further, the growth in the test with A549/ATCC NSCLC was 102%; in the test on 786-0 renal it was 96.9%; with COLO 205 colon, 107%; in the test on DU-145 prostate, 99.5%; in the test on K-562 leukemia it was 91.1%; in the test on MALME-3M melanoma it was 99.1%. Besides, the growth with MDA-MB-231 breast is 91.8%; in the test on RXF 393 renal, 96.7%; with SF-268 CNS, 98%; in the test on SF-295 CNS, 98%; in the test with SF-539 CNS, 99.1%; in the test with UACC-257 melanoma, 109%. For the same compound, the growth in the test with M14 melanoma was 99.3%.
